Activity calls are given as the source filed them. The calls were made as follows: active = hit-call score of the fitted dose curve at least 0.9, where 1 is the maximum; inactive = score below 0.9.
What follows are molecules tested against Myc proto-oncogene protein (Homo sapiens) (UniProt P01106) (assay: ATG_Myc_CIS: Attagene CIS-FACTORIAL HepG2 Assay for human Myelocytomatosis (Myc) Proto-Oncogene Transcription Factor (AID 2282990)). Conditions: HepG2, Attagene cis-reporter transcription factor activity; actives raise or lower the signal.
Myc proto-oncogene protein (Homo sapiens), sequence (P01106 whole entry, looked up): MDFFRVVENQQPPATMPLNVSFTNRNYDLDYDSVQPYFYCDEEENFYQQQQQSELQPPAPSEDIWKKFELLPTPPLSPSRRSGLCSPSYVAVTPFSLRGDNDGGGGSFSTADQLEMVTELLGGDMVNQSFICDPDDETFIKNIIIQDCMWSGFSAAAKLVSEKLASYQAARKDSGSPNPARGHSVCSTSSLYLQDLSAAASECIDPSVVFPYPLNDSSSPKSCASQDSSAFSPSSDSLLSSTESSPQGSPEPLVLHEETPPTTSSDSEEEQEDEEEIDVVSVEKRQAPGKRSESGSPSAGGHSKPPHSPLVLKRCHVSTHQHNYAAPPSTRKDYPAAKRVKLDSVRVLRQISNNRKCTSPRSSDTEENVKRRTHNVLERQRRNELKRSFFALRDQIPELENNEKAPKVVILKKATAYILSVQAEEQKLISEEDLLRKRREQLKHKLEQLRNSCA
Protocol: ATG_CIS is a cell-based, multiplexed-readout assay that uses HepG2, a human liver cell line, with measurements taken at 24 hours after chemical dosing in a 24-well plate.ATG_Myc_CIS is one of 52 assay component(s) measured or calculated from the ATG_CIS assay. It is designed to make measurements of mRNA induction, a form of inducible reporter, as detected with fluorescence intensity signals by Reverse transcription polymerase chain reaction (RT-PCR) and Capillary electrophoresis technology.Data from the assay component ATG_Myc_CIS was analyzed into 1 assay endpoint. This assay endpoint, ATG_Myc_CIS, was analyzed with bidirectional fitting relative to DMSO as the negative control and baseline of activity. Using a type of inducible reporter, measures of mRNA for gain or loss-of-signal activity can be used to understand the reporter gene at the transcription factor-level as they relate to the gene MYC. Furthermore, this assay endpoint can be referred to as a primary readout, because this assay has produced multiple assay endpoints where this one serves a reporter gene function. To generalize the intended target to other relatable targets, this assay endpoint is annotated to the dna binding intended target family, where the subfamily is basic helix-loop-helix leucine zipper.
Human liver HepG2 cells are transiently transfected with multiple reporter transcription units (MRTUs) in 6-well plates using FuGene 6 reagent (Roche; 3 ml FuGene/1 mg DNA). The MRTU constructs are regulated by a cis-regulating element (promoter). […] A major difference between the CIS and TRANS system is that in CIS activities of endogenous TFs are measured, whereas the TRANS assay evaluates changes in activities of exogenous, chimeric NR-Gal4 proteins. […] At the end of 24 hour incubation, total RNA was isolated using TriZol reagent (Invitrogen). The isolated RNA is then reverse-transcribed using oligo(dT) primer and Mo-MLV reverse transcriptase (Invitrogen) with DNAse I (Ambion) treatment for 30 min. The one-tenth of the produced cDNA was amplified by PCR using Taq DNA polymerase (Invitrogen) and two reporter sequence-specific primers. The PCR products were fluorescently labeled by primer extension with 6-arboxyfluorescein (6-FAM) 5'-labeled reporter sequence-specific primer (2 min at 95 C, 20 s at 68 C and 10 min at 72 C) and these products were digested with 5U of HpaI (New England Biolabs) for 2h at 37 C. The fragments were purified using Qiaquick PCR columns (Qiagen), analyzed on an ABI 3130xL genetic analyzer (Applied Biosystems) with peak positions identified by using a set of X-rhodamine (ROX)-labeled MapMarker1000 molecular weight standards (BioVentures). The raw capillary electrophoresis data was processed using Attagraph software (Attagene).

| Compound | outcome | AC50 |
| --- | --- | --- |
| O=C(O)c1cccc(C[C@@H]2COc3ccc(OCc4nc5cc(F)ccc5s4)cc3[C@@H]2O)c1 | inactive | – |
| O=C(O)[C@H](O)[C@@H](O)C(=O)O | inactive | – |
| OCCOCCOCCO | inactive | – |
| OC(CCl)CCl | inactive | – |
| CCn1nc(C)c2c1C(=O)NCC(c1ccc(O)cc1)=N2 | inactive | – |
| NCC(F)(F)C(F)(F)C(F)(F)C(F)(F)F | inactive | – |
| CC(=O)c1ccccc1 | inactive | – |
| CC[C@H](C)C(=O)O[C@H]1C[C@H](O)C=C2C=C[C@H](C)[C@H](CC[C@@H](O)C[C@@H](O)CC(=O)O)[C@H]21 | inactive | – |
| c1ccc2c(c1)-c1cccc3c1c-2cc1ccccc13 | inactive | – |
| COc1cc2c(c(OC)c1OC)-c1ccc(OC)c(=O)cc1[C@@H](NC(C)=O)CC2 | inactive | – |
| C[Si](C)(C)C(F)(F)C(F)(F)C(F)(F)F | inactive | – |
| CCCCCCCCCCCCCCO | – | 166 µM (active) |
| c1ccc2cc3ccccc3cc2c1 | inactive | – |
| COS(C)(=O)=O | inactive | – |
| Cc1cccc(O)c1C | inactive | – |
| Cc1nccn1-c1ccc(Sc2cccc(C3(C(N)=O)CCOCC3)c2)cc1 | – | 2.85 µM (active) |
| CCCC(CCC)C(=O)O | inactive | – |
| CCOC(N)=O | inactive | – |
| O=c1[nH]cnc2c1ncn2[C@H]1CC[C@@H](CO)O1 | inactive | – |
| Nc1ccn([C@@H]2O[C@H](CO)[C@@H](O)[C@@H]2O)c(=O)n1 | inactive | – |

| Compound | outcome | AC50 |
| --- | --- | --- |
| NNC(=O)c1ccncc1 | inactive | – |
| CCCCCCCC1CCC(=O)O1 (stereo not given) | inactive | – |
| OC(O)(C(F)C(O)(O)C(F)(F)F)C(F)(F)F | inactive | – |
| OCCNCCO | inactive | – |
| O=C(N[C@H](CO)[C@H](O)c1ccc([N+](=O)[O-])cc1)C(Cl)Cl | inactive | – |
| OCc1ccccc1 | inactive | – |
| C[C@@H](Oc1ccc(CNC(=O)c2cccnc2Oc2ccc3c(c2)OCO3)c(F)c1)C(=O)O | inactive | – |
| CCCCCOC(C)=O | inactive | – |
| OC[C@H]1O[C@@H]2O[C@H]3[C@H](O)[C@@H](O)[C@@H](O[C@H]4[C@H](O)[C@@H](O)[C@@H](O[C@H]5[C@H](O)[C@@H](O)[C@@H](O[C@H]6[C@H](O)[C@@H](O)[C@@H](O[C@H]7[C@H](O)[C@@H](O)[C@@H](O[C@H]1[C@H](O)[C@H]2O)O[C@@H]7CO)O[C@@H]6CO)O[C@@H]5CO)O[C@@H]4CO)O[C@@H]3CO | inactive | – |
| OCCC(F)(F)C(F)(F)C(F)(F)C(F)(F)F | inactive | – |
| CC(C)CCCCCCOC(=O)C1CCCCC1C(=O)OCCCCCCC(C)C (stereo not given) | inactive | – |
| O=C(NO)C1(NS(=O)(=O)c2ccc(Oc3ccc(F)cc3)cc2)CCOCC1 | inactive | – |
| CC(C)c1nnc2ccc(-c3ocnc3-c3cc(F)ccc3F)cn12 | inactive | – |
| CCCCCCCC/C=C\CCCCCCCC(=O)OC[C@@H](O)[C@H]1OC[C@H](O)[C@H]1O | inactive | – |
| NC(N)=O | inactive | – |
| S=P(N1CC1)(N1CC1)N1CC1 | inactive | – |
| OC[C@H]1O[C@@](CO)(O[C@H]2O[C@H](CO)[C@@H](O)[C@H](O)[C@H]2O)[C@@H](O)[C@@H]1O | inactive | – |
| CCc1cccc(CC)c1N | inactive | – |
| CCCCN1C(=O)[C@@H]([C@H](O)C2CCCCC2)NC(=O)C12CCN(Cc1ccc(Oc3ccc(C(=O)O)cc3)cc1)CC2 | inactive | – |
| NC(=O)N(O)[C@@H]1COc2cc(OCc3ccccc3)ccc21 | inactive | – |

Source: PubChem BioAssay (EPA / NIEHS)
